From PubChem BioAssay
A selection: hits, their analogues and other compounds. The true share with any hit is near 1.2%.
IL1B NFkB inh: inhibitors of IL-1B driven NFkB p65 nuclear import, primary screen, imaging, HUVEC, IL-1B stimulus, high-content imaging. HUVEC IL-1B NFkB p65 nuclear translocation imaging. inhibition, % at 2 µM. 94,000 tested, 0.43% active. AID 796, 2007;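 active = inhibition above about 30% together with a positive call from visual inspection of the well image, limit read from the data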;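 also: nuclear over cytoplasmic p65 intensity ratio measured by imaging; 0% = IL-1B stimulated DMSO wells and 100% = unstimulated DMSO wells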
Phagocytosis inh: inhibitors of macrophage phagocytosis, primary screen, imaging, J774A.1 cells, IgG beads; AID 1029, 2008; J774A.1 macrophage IgG-bead phagocytosis; inhibition, % at 5 µM; 110,000 tested, 0.07% active;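 active = inhibition above the mean of the plate negative controls plus 5 SD, cut at about 13% in these data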;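 also: phagocytic index as fraction of beads internalized from green versus red external bead signal; plate controls were DMSO negative control for no effect and cytochalasin-D positive control for full effect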
IL1B cytotox: cytotoxicity in IL-1B stimulated HUVEC, primary screen, cytotoxicity control for IL-1B NFkB translocation project, imaging, Hoechst nuclear count, IL-1B stimulus; HUVEC cell count loss; cell count reduction, % at 2 µM; 94,000 tested, 0.41% active;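 active = cell count reduction more than 3 SD above the screen-wide mean, cut at about 70% in these data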;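 also: normalized per plate to untreated control cells as the no-loss baseline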
TNFa cytotox: cytotoxicity in TNFa-stimulated HUVEC, primary screen, cytotoxicity control for VCAM1 expression modulator project, imaging, Hoechst nuclei count; HUVEC TNFalpha-stimulated, Hoechst cell count; cell count reduction, % at 2 µM; 93,000 tested, 0.17% active;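 active = cell count reduction exceeding the screen mean by over 5 SD, scaled to untreated wells per plate, cut at about 78% in these data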;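 also: cells counted after 24 h of TNF alpha exposure following the 1 h pretreatment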
IL1B NFkB pot: enhancers of NFkB p65 translocation in HUVEC – imaging, IL-1B stimulus, high-content imaging, primary screen. HUVEC IL-1B NFkB p65 nuclear translocation imaging. activation, % at 2 µM. 94,000 tested, 0.3% active. AID 819, 2007;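 active = activation above 40%, about the mean plus 3 SD, also judged a hit on visual image review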;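 also: percent activation is computed from the nuclear over cytoplasmic p65 intensity ratio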
VCAM1 TNFa inh: inhibitors of TNFa-induced VCAM1 expression, primary screen, imaging, HUVEC, TNFa stimulus, immunofluorescence; 95,000 tested, 0.48% active; inhibition, % at 2 µM; HUVEC TNFa-induced VCAM-1 immunofluorescence, high-content imaging; AID 802, 2007;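 active = inhibition above the batch mean plus 3 SD, with images confirmed as a hit by eye, cut at about 37% in these data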;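 also: 0% = TNF-stimulated DMSO wells and 100% = unstimulated control wells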
* hit, by the source's call; x = not tested or not shown; [ ] = remark or other dose.

SMILES | IL1B NFkB inh | Phagocytosis inh | IL1B cytotox | TNFa cytotox | IL1B NFkB pot | VCAM1 TNFa inh
CN(C)C(=O)CN(C)S(=O)(=O)c1ccc(Cl)cc1 | 91.0* | 0.4 | -5.0 | -3.3 | -91.0 | -12.2
C=CCOC(=O)c1[nH]c2c(c1C)C(=O)CC(c1ccco1)C2 (stereo not drawn) | x | -0.1 | x | x | x | x
C=CCNc1nc(N)c(C(=O)Nc2cc(C)on2)s1 | 10.1 | -0.6 | 77.2* | -2.6 | -10.1 | 0.2
Cc1cc(C)cc(OC(=O)CS(=O)c2ccc(C(F)(F)F)cc2[N+](=O)[O-])c1 (stereo not drawn) | 1.0 | -1.1 | 4.4 | -20.7 | -1.0 | 18.5
COC(=O)C1=C(C)N(C)C(=O)NC1c1ccc(C)cc1 (stereo not drawn) | 1.2 | x | -41.7 | -38.2 | -1.2 | -15.8
Cc1cc(C)n(Cc2ccc(NC(=O)c3nn(C)cc3[N+](=O)[O-])cc2)n1 | -1.3 | x | -4.0 | -15.5 | 1.3 | -7.3
Cc1ccc(-c2nc(NC(=O)c3nn(C)cc3[N+](=O)[O-])sc2C)cc1C | 45.2* | -0.8 | 66.2 | 36.3 | -45.2 | 88.6*
CCOC(=O)c1cc(-c2ccccc2)n(CCC(=O)N2CCN(c3ccccn3)CC2)c1C | x | -0.7 | x | x | x | x
COc1ccc2[nH]c(=O)c(CN(C(=O)c3cccnc3)c3ccccc3)cc2c1 | -66.9 | 0.2 | -4.3 | -5.9 | 66.9* | 10.3
CCN(Cc1cc2cc(C)ccc2[nH]c1=O)C(=O)c1cccc(OC)c1 | 16.8 | -0.3 | 19.3 | 82.3* | -16.8 | 90.4*
Cc1ccc(S(=O)(=O)Cn2nnnc2C(C(C)C)N2CCN(c3nc4ccccc4s3)CC2)cc1 (stereo not drawn) | 10.6 | x | -6.9 | 40.0 | -10.6 | 50.5*
O=C(Nc1ccc(Cl)cc1)c1cccs1 | 19.6 | 1.7 | -77.9 | -4.7 | -19.6 | -17.5
CCc1nc2cc([N+](=O)[O-])c([N+](=O)[O-])cc2[nH]1 | x | -1.7 | x | x | x | x
O=C(Cn1nc(Cc2ccncc2)c2ccccc2c1=O)N1CCc2ccccc2C1 | -72.1 | -0.6 | 3.6 | 2.3 | 72.1* | 2.8
Cc1ccccc1-n1c(SCC(=O)NC(N)=O)nc2sc(-c3ccccc3)cc2c1=O | x | -0.2 | x | x | x | x
CSCCC(NC(=O)OCc1ccccc1)C(=O)O (stereo not drawn) | 9.9 | x | -27.0 | -23.9 | -9.9 | 97.0*
COc1cc(C(=O)NC(=S)Nc2ccc(N3CCCC3)cc2)cc(OC)c1OC | x | -13.5 | x | x | x | x
O=C(NC1(C(F)(F)F)C(=O)Nc2c1c(=O)[nH]c(=O)n2Cc1ccccc1)c1ccc(Cl)cc1Cl (stereo not drawn) | 6.9 | x | -1.3 | -3.8 | -6.9 | 4.0
C=CCn1c(SCC(=O)NC(=O)c2cccc([N+](=O)[O-])c2)nnc1-c1ccccc1 | x | 5.2 | x | x | x | x
CCc1c(C)nc2c(OC)cccc2c1SCCC(=O)O | x | 36.8*[artifact] | x | x | x | x
COC(=O)Cn1c(=NC(=O)c2ccc([N+](=O)[O-])s2)sc2cc(Br)ccc21 | x | -0.7 | x | x | x | x
C/C=C/COC(=O)c1[nH]c2c(c1C)C(=O)CC(c1ccco1)C2 (stereo not drawn) | 24.0 | 3.0 | -3.6 | 64.1 | -24.0 | 51.2*
COC(=O)C1=C(C)OC(N)=C(C#N)C1c1ccc(OC)c(OC)c1OC (stereo not drawn) | -7.2 | 0.3 | -3.9 | -15.0 | 7.2 | 9.6
O=S(=O)(c1ccc2c(c1)C(=NO)c1cc(S(=O)(=O)N3CCCCC3)ccc1-2)N1CCCCC1 | 7.0 | 5.9 | -6.6 | 90.3* | -7.0 | 99.8*
Clc1cccc(OCCn2cncn2)c1Cl | -44.9 | x | -45.5 | -1.4 | 44.9* | -43.5
SMILES | IL1B NFkB inh | Phagocytosis inh | IL1B cytotox | TNFa cytotox | IL1B NFkB pot | VCAM1 TNFa inh
O=C(/C=C/c1cccs1)N1CCN(Cc2ccc3c(c2)OCO3)CC1 | x | -1.9 | x | x | x | x
Cc1cccc2cc(C#N)c(SCCN3CCCCC3)nc12 | 96.9* | x | 84.2* | -10.1 | -96.9 | -40.6
COc1ccccc1OCc1nc(Cc2ccc(Cl)cc2)no1 | -41.6 | 0.5 | 3.0 | 6.9 | 41.6* | 0.0
CCOC(=O)c1[nH]c2ccc(OC)cc2c1NC(=O)C(C)N1CCSCC1 (stereo not drawn) | -39.3 | -0.8 | -7.0 | -10.9 | 39.3 | 25.4
Cc1cc(C)n(-c2nc(Nc3ccccc3)nc(-n3nc(C)cc3C)n2)n1 | -13.5 | 1.0 | -44.3 | -1.2 | 13.5 | 5.5
c1cc2c3c(cccc3c1)NC1(CCCCCC1)N2 | x | -0.7 | x | x | x | x
CC1=C(C#N)C(Nc2cccc(C)n2)(C(F)(F)F)C(=O)N1 (stereo not drawn) | -16.2 | -0.2 | -16.0 | 81.8* | 16.2 | 90.9*
Cc1cccc(C)c1NC(=S)NC(C)CCc1ccccc1 (stereo not drawn) | x | -6.8 | x | x | x | x
